A short description of experiment [1]: S16 Schwann cell viability assay (CellTiter-Glo assay) (AID 624031). Note: nearly all actives have a fitted effect of over 70% in size. Note: potency is the fitted concentration of half-maximal effect. In outline:
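Following overnight culture in 10% FBS DMEM, parental S16 rat Schwann cells are dosed for 24 h at 37 °C. Viability is read as CellTiter-Glo luminescence and expressed as % activity relative to DMSO (0%) and no-cell wells.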
On the technique in general: ATP-based viability assays read luminescence as a measure of living cells.

Experiment [2] in a line: S16 Schwann cell PMP22 intronic element firefly luciferase assay (AID 624032). Note: nearly all actives have a fitted effect of over 30% in size. Note: potency is the fitted concentration of half-maximal effect. In outline: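 Luciferase reporter of PMP22 intronic-element expression in stably transfected S16 rat Schwann cells, read by ONE-Glo luminescence after 24 h compound exposure at 37 C. Activity scaled between DMSO (0%) and positive-control PTC124; concentration-effect curves quality-classified.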

Experiment [3] concerns the target Glutaminase kidney isoform, mitochondrial (Homo sapiens) (UniProt O94925). The experiment can be described thus: qHTS for Inhibitors of Glutaminase (GLS): LOPAC Validation (AID 624146).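 Note: glutamate product detected by oxidase and peroxidase coupled Amplex red fluorescence gain; % is set by controls: 0 for no effect and ±100 for the full control effect; nearly all actives have a fitted effect of over 60% in size.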 An outline of the steps:
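Assay buffer: 45 mM KH2PO4 pH 8.2, 0.02% Tween-20. hKGA acts on L-glutamine (1 mM solution added); product glutamate is reported by an oxidase/peroxidase Amplex Red coupling, with fluorescence taken at baseline and 30 min.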
A general note: In qHTS, concentration-response curves come from the screen itself.

Experiment [4] in a line: qHTS of Trypanosoma Brucei Inhibitors: LOPAC Validation (AID 624147). Note: potency is the fitted concentration of half-maximal effect. An outline of the steps: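 Glycolytic pyruvate kinase of T. brucei was incubated with substrate, test compound and 130 uM ADP for 45 minutes at room temperature. Luminescent Kinase-Glo Plus signal was measured after 10 minutes.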
In experiment [5] the target is Glucagon-like peptide 1 receptor (Homo sapiens) (UniProt P43220). The experiment in a line: qHTS of GLP-1 Receptor Agonists: LOPAC Validation (AID 624148).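 Note: luminescence from a luciferase reporter switched on by cAMP; 0% is about no effect; higher luminescence signal means agonism.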 An outline of the steps: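 Agonism scored as increased luciferase luminescence driven by cAMP in HEK293 clones carrying GLP-1R. Cells settled 12 hours, received compound for 4-6 hr at 37 deg C, 5% CO2, and were read after 12 min detection reagent at RT.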

Experiment [6] can be described thus: HTS Assay for Allosteric Antagonists of the Human D2 Dopamine Receptor: Hit Validation in HTRF (AID 624455).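 Note: stable D1 dopamine receptor cell line scored for blocking the D1 response; % is set by controls: 0 for no effect and ±100 for the full control effect.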 An outline of the steps:
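First, antagonism was screened by calcium flux in a force-coupled, inducible Hek293 Trex D2 line challenged with EC80 dopamine. Hits then went into an HTRF assay in cells stably expressing D1, testing inhibition of the D1 response.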
For orientation: TR-FRET usually uses a lanthanide donor and a delayed reading to cut background.

Experiment [7] has as its target Voltage-gated inwardly rectifying potassium channel KCNH2 (Homo sapiens) (UniProt Q12809). The experiment can be described thus: qHTS Assay for Small Molecule Inhibitors of the Human hERG Channel Activity (AID 588834).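 Note: lower thallium flux fluorescence means stronger hERG block; nearly all actives have a fitted effect of over 50% in size.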 Note: potency is the fitted concentration of half-maximal effect. An outline of the steps:
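Kinetic FDSS fluorescence; U2OS + hERG BacMam (~100 virus particles/cell); FluxOR Tl+ flux; ~10 min cpd; AC50 (Hill).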

Experiment [8] can be described thus: qHTS Assay for Identification of Small Molecule Agonists for NFkB Signaling Pathway. (AID 624478).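 Note: compounds tested together with TNF alpha at its EC50 of 10 pM; 0% is about no effect.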 In outline:
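ME-180 cervical carcinoma, stable NFkB-RE beta-lactamase reporter; 1000 cells/well, overnight attachment; cpd + TNF alpha 10 pM final, 5 h 37 C; LiveBLAzer 2 h RT; FRET 460/530 nm, ex 405 nm.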

Experiment [9] can be described thus: Cell Proliferation Assay against the TMD8 Cell Line (AID 651645).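 Note: cells exposed to compound for 48 h before reading.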 Conditions: TMD8 DLBCL cell line proliferation/viability; at 46.1 µM (top of the series) unless noted. An outline of the steps:
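Viability by CellTiter-Glo after 48 h compound exposure of 500 log-phase TMD8 cells per well (RPMI, 5% FBS). Percent activity scaled between DMSO (100%) and 9.2 uM final bortezomib (0%).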

Experiment [10] is described as follows: Cell Proliferation Assay against the HBL1 Cell Line (AID 651646).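 Note: cells exposed to compound for 48 h before reading.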 Conditions: HBL1 DLBCL cells; at 46.1 µM (top of the series) unless noted. In outline:
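Luminescent ATP read-out (CellTiter-Glo) after 48 h compound exposure of HBL1 cells at 37 °C; percent activity was scaled between DMSO as 100% and 9.2 uM bortezomib (final) as 0%.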

The target of experiment [11] is Luciferin 4-monooxygenase (Photinus pyralis) (UniProt P08659). The experiment can be described thus: Biochemical firefly luciferase enzyme assay for NPC (AID 624030).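 Note: purified P. pyralis luciferase at 10 nM with luciferin and ATP substrate; 0% = DMSO and -100% = full luciferase inhibition by PTC124 control; nearly all actives have a fitted effect of over 70% in size.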 In outline:
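Direct inhibition of firefly luciferase enzyme (10 nM final, 50 mM Tris Acetate) assessed by luminescence within 5 minutes. Percent activity scaled between DMSO and PTC124 positive control, with concentration-effect curves classified by fit quality and response.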

A short description of experiment [12]: qHTS of Nrf2 Activators: LOPAC Validation (AID 624149). Note: 0% is about no effect. An outline of the steps: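 Luminescence read-out of ARE-luciferase activation: AREc32_Fluc cells treated with compounds for 24 hr at 37 deg C, then lysed with Steady-Glo for 30 min at room temperature before reading.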
Experiment [13] is described as follows: S16 Schwann cell PMP22 intronic element beta-lactamase assay (AID 624044; calls by dose curve;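 note: 0% = DMSO and -100% = potassium clavulanate positive control; nearly all actives have a fitted effect of over 15% in size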). In outline:
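Rat S16 Schwann cells with beta-Lac driven by a PMP22 intronic element, compound-treated 24 h at 37 °C. LiveBLAzer FRET B/G read: 460 nm normalized to potassium clavulanate vs DMSO; 535 nm FRET as viability; concentration-effect curves classified.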

The nature of experiment [14]: qHTS assay for small molecule agonists of the antioxidant response element (ARE) signaling pathway (AID 651741; active = well fitted activation curve with a large enough effect in the signal ratio; the % refers to the signal ratio; note: potency is the fitted concentration of half-maximal effect). In outline:
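Quantitative HTS in HepG2 cells stably expressing an ARE-beta-lactamase reporter; 16 h compound exposure at 37 C, followed by 2 h room-temperature incubation with LiveBLAzer B/G FRET substrate and fluorescence measurement.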

Inconclusive results are not listed. Calls of active or inactive are those of the source. Unless noted, calls come from the whole dose curve; as a rule, active = well fitted curve in the direction sought with a large enough effect; inconclusive = small, poorly fitted or top-dose-only effect, or another doubt; inactive = no such curve, though single readings can be large; an effect the other way counts as inactive or inconclusive.

Chain of Luciferin 4-monooxygenase (Photinus pyralis) (P08659 whole entry, looked up): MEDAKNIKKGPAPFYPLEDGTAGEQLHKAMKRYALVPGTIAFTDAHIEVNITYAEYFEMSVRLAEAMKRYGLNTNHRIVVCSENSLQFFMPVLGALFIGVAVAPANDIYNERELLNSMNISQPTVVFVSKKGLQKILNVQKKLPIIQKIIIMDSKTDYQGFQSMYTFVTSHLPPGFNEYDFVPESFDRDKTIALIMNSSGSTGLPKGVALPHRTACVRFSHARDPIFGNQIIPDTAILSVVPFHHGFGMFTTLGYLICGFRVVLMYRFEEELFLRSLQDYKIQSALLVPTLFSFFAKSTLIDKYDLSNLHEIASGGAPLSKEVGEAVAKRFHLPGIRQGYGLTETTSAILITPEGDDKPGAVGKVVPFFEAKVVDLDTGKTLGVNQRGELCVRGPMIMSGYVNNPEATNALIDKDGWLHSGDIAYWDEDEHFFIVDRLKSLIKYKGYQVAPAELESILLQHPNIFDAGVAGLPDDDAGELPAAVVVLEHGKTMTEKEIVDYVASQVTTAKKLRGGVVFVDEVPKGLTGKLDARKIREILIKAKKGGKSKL
Chain of Glutaminase kidney isoform, mitochondrial (Homo sapiens) (O94925 whole entry, looked up, canonical isoform): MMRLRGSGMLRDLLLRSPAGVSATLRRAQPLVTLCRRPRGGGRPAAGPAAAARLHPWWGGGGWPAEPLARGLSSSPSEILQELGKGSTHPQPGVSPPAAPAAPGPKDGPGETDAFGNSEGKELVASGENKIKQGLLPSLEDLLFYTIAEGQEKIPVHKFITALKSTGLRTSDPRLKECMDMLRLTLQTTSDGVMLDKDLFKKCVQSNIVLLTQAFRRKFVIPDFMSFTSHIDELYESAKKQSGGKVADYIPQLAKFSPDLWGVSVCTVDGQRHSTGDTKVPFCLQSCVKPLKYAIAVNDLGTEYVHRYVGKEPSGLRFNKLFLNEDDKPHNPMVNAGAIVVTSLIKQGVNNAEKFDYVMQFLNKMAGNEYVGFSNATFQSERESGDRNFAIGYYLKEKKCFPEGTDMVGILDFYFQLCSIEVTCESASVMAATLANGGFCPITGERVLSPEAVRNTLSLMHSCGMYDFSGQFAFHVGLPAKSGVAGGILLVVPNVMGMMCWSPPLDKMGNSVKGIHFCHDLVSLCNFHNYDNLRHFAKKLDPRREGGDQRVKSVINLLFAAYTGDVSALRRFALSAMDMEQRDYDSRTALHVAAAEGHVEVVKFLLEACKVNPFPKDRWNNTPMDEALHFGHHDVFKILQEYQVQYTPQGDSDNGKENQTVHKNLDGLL
Chain of Voltage-gated inwardly rectifying potassium channel KCNH2 (Homo sapiens) (Q12809 whole entry, looked up): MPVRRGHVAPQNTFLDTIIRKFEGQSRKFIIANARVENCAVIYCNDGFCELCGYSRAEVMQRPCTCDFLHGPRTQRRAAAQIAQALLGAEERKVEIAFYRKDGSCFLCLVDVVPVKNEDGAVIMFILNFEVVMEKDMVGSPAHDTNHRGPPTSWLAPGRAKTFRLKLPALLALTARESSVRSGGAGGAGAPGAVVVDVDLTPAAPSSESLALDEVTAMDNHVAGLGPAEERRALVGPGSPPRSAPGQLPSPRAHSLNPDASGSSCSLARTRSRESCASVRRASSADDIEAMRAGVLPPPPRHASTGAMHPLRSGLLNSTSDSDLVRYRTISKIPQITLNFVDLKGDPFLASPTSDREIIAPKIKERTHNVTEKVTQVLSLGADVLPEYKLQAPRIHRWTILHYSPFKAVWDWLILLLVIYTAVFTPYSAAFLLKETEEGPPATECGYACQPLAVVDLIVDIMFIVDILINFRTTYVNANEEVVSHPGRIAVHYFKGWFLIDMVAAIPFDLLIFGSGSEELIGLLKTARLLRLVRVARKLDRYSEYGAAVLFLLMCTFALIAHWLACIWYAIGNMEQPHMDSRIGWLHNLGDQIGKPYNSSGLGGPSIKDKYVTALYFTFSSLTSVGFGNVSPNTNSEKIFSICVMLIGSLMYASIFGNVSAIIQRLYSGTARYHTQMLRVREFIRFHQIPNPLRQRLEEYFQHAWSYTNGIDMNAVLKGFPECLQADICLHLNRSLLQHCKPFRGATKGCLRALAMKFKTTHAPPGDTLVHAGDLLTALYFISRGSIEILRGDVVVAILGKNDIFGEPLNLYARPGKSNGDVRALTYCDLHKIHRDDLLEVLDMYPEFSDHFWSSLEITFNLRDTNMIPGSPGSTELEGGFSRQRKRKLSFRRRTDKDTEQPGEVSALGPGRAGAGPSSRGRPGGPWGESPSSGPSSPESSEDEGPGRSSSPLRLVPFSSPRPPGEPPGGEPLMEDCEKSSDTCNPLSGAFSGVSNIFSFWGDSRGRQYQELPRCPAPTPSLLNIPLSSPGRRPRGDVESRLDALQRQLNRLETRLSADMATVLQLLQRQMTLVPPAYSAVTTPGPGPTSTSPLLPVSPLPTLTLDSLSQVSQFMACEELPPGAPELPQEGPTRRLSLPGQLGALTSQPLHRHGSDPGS
Chain of Glucagon-like peptide 1 receptor (Homo sapiens) (P43220 whole entry, looked up): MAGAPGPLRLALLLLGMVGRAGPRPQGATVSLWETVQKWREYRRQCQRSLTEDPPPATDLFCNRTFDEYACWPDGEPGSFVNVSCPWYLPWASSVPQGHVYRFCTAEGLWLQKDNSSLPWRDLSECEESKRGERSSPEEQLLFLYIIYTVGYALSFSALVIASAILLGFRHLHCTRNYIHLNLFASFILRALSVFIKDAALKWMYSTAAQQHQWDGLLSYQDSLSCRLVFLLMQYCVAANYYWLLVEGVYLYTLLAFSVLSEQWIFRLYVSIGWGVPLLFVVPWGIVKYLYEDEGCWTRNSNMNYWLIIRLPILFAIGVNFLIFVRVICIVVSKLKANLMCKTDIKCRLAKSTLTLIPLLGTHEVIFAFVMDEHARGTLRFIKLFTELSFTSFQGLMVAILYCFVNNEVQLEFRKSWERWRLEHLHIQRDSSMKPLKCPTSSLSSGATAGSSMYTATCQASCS

Take `Cc1cc(C(C)(C)C)cc(C)c1CC1=NCCN1`: the Potency result in [1], in experiment [2], in [3], in [4], in [5] and in [6] was “inactive” throughout.

On to `CCc1cccc2c3c([nH]c12)C(CC)(CC(=O)O)OCC3` (centres undefined), for which the Potency entry in experiment [7], in experiment [3], in experiment [4], in [5] and in experiment [6] was “inactive” throughout.

On to `C[C@H]1c2cccc(O)c2C(O)=C2C(=O)[C@]3(O)C(O)=C(C(N)=O)C(=O)[C@@H](N(C)C)[C@@H]3[C@@H](O)[C@@H]21`, for which the Potency result in experiment [7], in experiment [4], in experiment [5] and in experiment [6] was “inactive” each time.

For `CC1(CN2CCC(n3c(=O)[nH]c4ccccc43)CC2)OCc2ccccc2-n2cccc21` (centres undefined), in experiment [7], the Potency is 11.2 µM (active). Also, in experiment [8], the compound was called inactive. For the same compound, the viability (% of control) in [9] is 12.7%. Further, the viability, percent of control in experiment [10] came to 6.74%.

As for `CCCCc1oc2ccccc2c1C(=O)c1cc(I)c(OCCN(CC)CC)c(I)c1`, the Potency entry in experiment [11], in experiment [3], in experiment [4], in experiment [5] and in experiment [6] was “inactive” in each case. Moreover, the Potency in [1] is 32.2 µM (active); in experiment [2], 28.7 µM (active). Further, in experiment [12], the outcome was inactive.

Consider `COc1ccccc1OCCNCC(O)COc1cccc2[nH]c3ccccc3c12` (centres undefined), for which, in [2], the Potency is 25.6 µM (active). The Potency result in [13], in [3], in experiment [4], in experiment [5] and in [6] was “inactive” throughout.

As to `Fc1ccc([C@@H]2CCNC[C@H]2COc2ccc3c(c2)OCO3)cc1`, the Potency result in experiment [3], in experiment [4], in [5] and in [6] was “inactive” throughout. Also, in [12], the result was inactive.

On to `CN1CCC(=C2c3ccccc3CC(=O)c3sccc32)CC1`, for which the Potency entry in experiment [11], in experiment [4], in experiment [5] and in experiment [6] was “inactive” in each case. Moreover, the call in experiment [12] was inactive.

Regarding `CC#C[C@]1(O)CC[C@H]2[C@@H]3CCC4=CC(=O)CCC4=C3[C@@H](c3ccc(N(C)C)cc3)C[C@@]21C`, the Potency result in experiment [1], in experiment [13], in [5] and in experiment [6] was “inactive” throughout. In addition, the Potency in experiment [4] was 21.3 µM (active); in [14] it was 21.7 µM (active). Further, the compound was classed as inactive in [12].

Regarding `CN1CCN(C2=Nc3cc(Cl)ccc3Nc3ccccc32)CC1`, the Potency result in [13], in experiment [3], in experiment [4] and in [5] was “inactive” throughout.

Regarding `COc1ccc2c(c1)c(CC(=O)O)c(C)n2C(=O)c1ccc(Cl)cc1`, the Potency entry in experiment [7], in [3], in [4], in [5] and in experiment [6] was “inactive” each time.

With `O=C1Cc2cc(CCN3CCN(c4nsc5ccccc45)CC3)c(Cl)cc2N1`, the Potency entry in experiment [11], in experiment [3], in experiment [4], in experiment [5] and in [6] was “inactive” in each case.

As for `CCC1(C)CC(=O)NC1=O` (centres undefined), the Potency result in experiment [7], in experiment [4], in experiment [5] and in experiment [6] was “inactive” throughout. Further, the compound was called inactive in experiment [12].

On to `CCCNCC(O)COc1ccccc1C(=O)CCc1ccccc1` (centres undefined), for which, in experiment [2], the Potency is 25.6 µM (active). Further, the Potency entry in experiment [4], in [5] and in experiment [6] was “inactive” each time.

For `CC(C(=O)O)c1cccc(C(=O)c2ccccc2)c1` (centres undefined), the Potency entry in [7], in experiment [3], in experiment [4], in [5] and in experiment [6] was “inactive” each time.

With `CN1CCN(CCCN2c3ccccc3Sc3ccc(Cl)cc32)CC1`, the Potency result in [4], in [5] and in experiment [6] was “inactive” each time.

On to `CC1COc2c(N3CCN(C)CC3)c(F)cc3c(=O)c(C(=O)O)cn1c23` (centres undefined), for which the Potency entry in [7], in [3], in [4], in experiment [5] and in [6] was “inactive” each time.

`CN1CCN2c3ccccc3Cc3ccccc3C2C1` (centres undefined): the Potency result in experiment [11], in experiment [1], in experiment [2], in experiment [13], in [3] and in [5] was “inactive” in each case. Besides, in experiment [6], the Potency entry was “inactive”. Moreover, the compound was called inactive in [12].

The values are drawn from PubChem BioAssay (NCATS).
